# How the values were obtained:
# Assay in all cases: PBM binding z-score (relative to random genomic background probes); higher = stronger binding; sequences stand for … in GC…GCGATTGACAGCGTAGAATGAAGG
# [1] = tested on: FXR:RXRa (NR concentration 270 nM, RXRa partner concentration 90 nM)
# In short: (§1)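 On custom Agilent 4×180K arrays, double-stranded probes with 34-nt variable regions carried direct-repeat seeds, single-nucleotide variants, half-site ablations or random human genomic background. Ligand-free nuclear receptor dimers were applied for 1 h, and binding was read with antibodies against each partner (one per run). Binding z-scores come from regression-normalized fluorescence, with the random background probes as reference.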
# [2] = tested on: LXRa:RXRa (NR concentration 270 nM, RXRa partner concentration 90 nM)
# In short: as §1
# [3] = tested on: LXRa homodimer (NR concentration 270 nM)
# In short: as §1
# [4] = tested on: LXRb:RXRa (NR concentration 270 nM, RXRa partner concentration 90 nM)
# In short: as §1
# [5] = tested on: LXRb homodimer (NR concentration 270 nM)
# In short: as §1
# [6] = tested on: PPARa:RXRa (NR concentration 270 nM, RXRa partner concentration 90 nM)
# In short: as §1
# [7] = tested on: PPARg:RXRa (NR concentration 180 nM, RXRa partner concentration 90 nM)
# In short: as §1
# [8] = tested on: PPARg:RXRa 270nM:90nM, anti-RXR (NR concentration 270 nM, RXRa partner concentration 90 nM)
# In short: as §1
# [9] = tested on: PPARg:RXRa 30nM:10nM, anti-RXR (NR concentration 30 nM, RXRa partner concentration 10 nM)
# In short: as §1
# [10] = tested on: PPARg:RXRa 90nM:30nM, anti-RXR (NR concentration 90 nM, RXRa partner concentration 30 nM)
# In short: as §1
# [11] = tested on: PPARg:RXRa DBDmut IVT, anti-RXR (DBD mutation: RXRa K156A/R161A, NR concentration 270 nM, RXRa partner concentration 90 nM)
# In short: as §1
# [12] = tested on: PPARg:RXRa IVT, anti-PPARg (NR concentration 270 nM, RXRa partner concentration 90 nM)
# In short: as §1
# [13] = tested on: PPARg DBDmut:RXRa IVT, anti-PPARg (DBD mutation: PPARg1 K132A/R137A, NR concentration 270 nM, RXRa partner concentration 90 nM)
# In short: as §1
# [14] = tested on: PPARg DBDmut IVT, anti-PPARg (DBD mutation: PPARg1 K132A/R137A, NR concentration 270 nM)
# In short: as §1
# [15] = tested on: PPARg homodimer (NR concentration 180 nM)
# In short: as §1
# [16] = tested on: PXR:RXRa (NR concentration 270 nM, RXRa partner concentration 90 nM)
# In short: as §1
# [17] = tested on: PXR homodimer (NR concentration 270 nM)
# In short: as §1
# [18] = tested on: RARa:RXR (NR concentration 270 nM, RXRa partner concentration 90 nM)
# In short: as §1
# [19] = tested on: RARa homodimer (NR concentration 270 nM)
# In short: as §1
# [20] = tested on: RARb:RXRa (NR concentration 270 nM, RXRa partner concentration 90 nM)
# In short: as §1
Sequence,PBM binding z-score [1],PBM binding z-score [2],PBM binding z-score [3],PBM binding z-score [4],PBM binding z-score [5],PBM binding z-score [6],PBM binding z-score [7],PBM binding z-score [8],PBM binding z-score [9],PBM binding z-score [10],PBM binding z-score [11],PBM binding z-score [12],PBM binding z-score [13],PBM binding z-score [14],PBM binding z-score [15],PBM binding z-score [16],PBM binding z-score [17],PBM binding z-score [18],PBM binding z-score [19],PBM binding z-score [20]
CGAACTAGGTCAAGGACTGTGAATCTCCGCACGC,3.02,2.02,-0.179,1.36,-0.152,4.37,7.06,6.47,4.05,5.99,8.18,8.06,0.764,0.958,1.34,0.92,-0.392,1.78,0.232,4.01
CAGCCTAGGTCAGGCCCAGTATAGGAGGAACGTT,1.06,0.524,-0.444,0.0997,-0.815,1.45,0.633,0.673,-0.32,0.386,0.76,1.39,-0.686,-1.02,0.325,-0.0342,-0.609,0.588,-0.629,3.2
AGTCAAAGTTCAGGACGAGGTAACGCAAAGCACG,3.93,3.88,1.08,2.03,0.0872,3.33,4.31,4.9,1.97,3.87,-0.0629,1.75,0.41,-0.132,1.73,2.72,1.03,2.78,0.826,4.33
TCAGAAAGGTGAAGGTAACTCAGGTACGCAGTCG,1.82,2.61,0.105,1.67,-0.156,2.97,1.75,3.44,4.63,4.04,4.06,2.93,0.125,0.136,0.958,1.12,0.164,1.88,0.504,3.25
AGTCAAAGTTCAGGACGAGGGAACGTAAAGCACG,3.73,3.68,0.988,1.57,0.379,3.05,4.52,4.88,1.99,3.87,-0.374,1.46,0.293,0.513,2,2.12,0.898,2.09,0.539,4.2
AGGACGAGGGCAATGAGTTGATAGCACGGGTGGC,0.665,0.175,-0.256,-0.148,-0.403,0.903,1.12,0.232,-0.168,-0.187,1.76,1.02,0.439,0.19,0.218,1.55,4.82,0.678,-0.00105,2.12
TATCCTAGGTCATGCGGGCCAGTATAGTGTCGGC,4.73,5.7,4.76,2.7,2.07,4.14,3.92,3.74,1.55,2.88,3.98,4.97,1.6,1.66,1.75,2.04,0.212,2.76,-0.133,3.9
